Assay results as given in PubChem BioAssay.
Activity calls are given as the source filed them. Unless noted, no rule for the calls is given here.

What was measured:
[1] = tested on: XIP peptide (Xip251-270) binding; assay: small-molecule binders of XIP peptide, primary screen, biochemical, small-molecule microarray, fluorescence 635/667 nm, 0.1 µg/mL protein (AID 1182); details: fluorescent protein binding, 635 nm, higher = more signal, called active from +8 up or from −8 down
XIP peptide (Xip251-270) = assay: small-molecule binders of XIP peptide, primary screen, biochemical, small-molecule microarray, fluorescence 635/667 nm, 0.5 µg/mL protein (AID 1183); details: small-molecule microarray binding, fluorescence 635 nm; higher = more signal
[2] = Plasmodium falciparum growth inhibition, primary screen, strain 3D7, DAPI fluorescence, 100 nL (AID 1184);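 also: parasites grown inside human red blood cells in medium with human serum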; details: P. falciparum 3D7 growth, 3 d, higher = more signal
[3] = target: Homeobox protein Hox-A13 (Mus musculus) (UniProt Q62424); assay: inhibitors of HoxA13-DNA binding, primary screen, biochemical, fluorescence polarization, labeled oligonucleotide (AID 1185); details: 15 min, higher = more signal, called active from +8 up or from −8 down
Chain of Homeobox protein Hox-A13 (Mus musculus) (Q62424 whole entry, looked up): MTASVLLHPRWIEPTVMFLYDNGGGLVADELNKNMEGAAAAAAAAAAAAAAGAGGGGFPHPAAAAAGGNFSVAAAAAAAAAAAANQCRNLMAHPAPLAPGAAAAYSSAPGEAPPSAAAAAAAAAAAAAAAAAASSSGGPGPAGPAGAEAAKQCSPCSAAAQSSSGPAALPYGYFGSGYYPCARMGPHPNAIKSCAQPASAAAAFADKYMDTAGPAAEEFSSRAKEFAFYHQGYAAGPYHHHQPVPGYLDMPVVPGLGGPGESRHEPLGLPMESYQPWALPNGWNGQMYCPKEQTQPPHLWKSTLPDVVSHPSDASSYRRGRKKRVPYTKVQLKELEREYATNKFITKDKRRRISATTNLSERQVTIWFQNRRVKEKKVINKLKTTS

[4] = inhibitors of hydroxyurea-induced Chk1 phosphorylation, primary screen, imaging, HeLa, phospho-Chk1 antibody, percent positive cells (AID 1186); details: hydroxyurea-induced phospho-Chk1 immunofluorescence imaging, higher = more signal
[5] = inhibitors of hydroxyurea-induced Chk1 phosphorylation, primary screen, imaging, HeLa, phospho-Chk1 nuclear intensity (AID 1187); details: hydroxyurea-induced phospho-Chk1 immunofluorescence imaging, higher = more signal

Structure (SMILES)	composite z-score [1]	composite z-score (XIP peptide (Xip251-270))	z-score [2]	z-score [3]	z-score [4]	z-score [5]
COC(=O)C[C@H]1O[C@]2(C(=O)N(C)c3ccccc32)[C@@H](C)[C@@H]1[Si](C)(C)c1ccccc1	-0.182 (inactive)	0.428	-1.48	-7.09 (inactive)	-0.0412 (inactive)	0.192 (inactive)
O=C1O[C@@H](c2ccccc2)[C@@H](c2ccccc2)N2[C@@H](c3ccc(OCCO)cc3)[C@]3(C(=O)Nc4ccc(C#CC5=CCCCC5)cc43)[C@@H](C(=O)Nc3nc4ccccc4s3)[C@H]12	-0.487 (inactive)	0.646	-1.38	-15.3 (active)	-0.176 (inactive)	-0.282 (inactive)
COC(=O)[C@@]1(Cc2ccc(F)cc2)[C@H]2c3cc(C(=O)N4CCCC4)n(CCSCCO)c3C[C@H]2CN1C(=O)c1ccccc1	0.159 (inactive)	-0.279	-1.41	-4.82 (inactive)	0.685 (inactive)	0.827 (inactive)
O=C(NCC(F)(F)F)[C@@H]1c2ccccc2C(=O)N(Cc2cc(C(F)(F)F)cc(C(F)(F)F)c2)[C@H]1c1ccc(CO)cc1	-0.398 (inactive)	0.637	0.362	-2.44 (inactive)	-0.373 (inactive)	-0.356 (inactive)
CCOC(=O)C[C@H]1[C@H](OC(=O)c2cc3ccccc3oc2=O)[C@@H](NC(=O)c2ccc(-c3ccccc3)cc2)c2cc(OCCCO)ccc2N1C(=O)Cc1ccc(OC)cc1	0.108 (inactive)	0.437	-0.638	-3.12 (inactive)	0.105 (inactive)	-0.0512 (inactive)
CN1C(=O)C2C=CC(C(O)c3cccs3)N(N(c3ccccc3)c3ccccc3)C2C1=O (stereo unspecified)	0.564 (inactive)	0.482	-0.0266	-4.42 (inactive)	0.557 (inactive)	-0.499 (inactive)
C=C(C)C1CN([C@H](CO)c2ccccc2)C(=O)/C1=C\c1ccccc1 (stereo partly specified)	-0.598 (inactive)	0.36	-1.9	-1.05 (inactive)	-0.484 (inactive)	-0.234 (inactive)
COC(=O)[C@H]1N=C(c2ccc(OCCCO)cc2)O[C@H]1c1ccccc1N=[N+]=[N-]	0.363 (inactive)	0.75	-2.1	-4.13 (inactive)	-0.0771 (inactive)	0.193 (inactive)
CC(C)c1ccc(NN2C(C(O)C(C)c3ccccc3)C=CC3C(=O)N(c4ccccc4)C(=O)C32)cc1 (stereo unspecified)	2.17 (inactive)	0.77	-0.119	-2.2 (inactive)	0.545 (inactive)	0.739 (inactive)
C=C(C(=O)CC[C@@H](OC(=O)c1ccccc1-c1ccccc1C(=O)O)c1ccc(OCCO)cc1)C(C)C	-0.206 (inactive)	0.568	-2.12	-5.47 (inactive)	0.468 (inactive)	0.59 (inactive)
OCCCc1cc[n+](Cc2cc3c(cc2Br)OCO3)cc1	0.0084 (inactive)	0.579	-1.96	-2.45 (inactive)	-0.0355 (inactive)	0.0561 (inactive)
CN1C(=O)C2C=CC(C(O)c3ccc(I)cc3)N(N(c3ccccc3)c3ccccc3)C2C1=O (stereo unspecified)	0.157 (inactive)	0.348	0.387	-1.5 (inactive)	-0.839 (inactive)	-1.1 (inactive)
C=CCOC(=O)[C@@H]1[C@H]2C(=O)O[C@H](c3ccccc3)[C@H](c3ccccc3)N2[C@H](c2ccc(OCCOC(=O)[C@H]3C[C@H]4C(=O)N[C@@H](CCCCN(C)C)C(=O)N4[C@H]3c3cccc(OCCO)c3)cc2)[C@@]12C(=O)Nc1ccccc12	0.876 (inactive)	0.686	-0.405	-1.64 (inactive)	-0.224 (inactive)	-0.375 (inactive)
Cc1ccc(S(=O)(=O)N2[C@@H](c3ccccc3)C(C(=O)O)=C[C@H]2C(C)(C)C)cc1	1.11 (inactive)	0.792	-1.04	-5.12 (inactive)	0.694 (inactive)	0.0696 (inactive)
CCc1cccc(NC(=O)O[C@H]2[C@H](OC(=O)Nc3ccccc3-c3ccccc3)[C@H](OC(=O)Nc3ccccc3-c3ccccc3)[C@@H](OC)O[C@@H]2CO)c1	0.187 (inactive)	0.591	-2.53	-1.39 (inactive)	-0.36 (inactive)	0.0172 (inactive)
C[C@H]1C2[C@H](Cc3ccccc3)NC(=O)[C@]23C(=O)N[C@@H](Cc2ccccc2)C(=O)N2CCC[C@H]2C(=O)NC/C=C/CC/C=C/C3[C@@H]2O[C@]12C (stereo partly specified)	0.182 (inactive)	0.457	-2.99	-7.13 (inactive)	-0.234 (inactive)	-0.437 (inactive)
COC(=O)[C@@]1(Cc2ccc(F)cc2)[C@H]2c3cc(C(=O)N(C)C)n(CCF)c3C[C@H]2CN1C(=O)c1ccccc1	0.588 (inactive)	0.779	-0.552	-5.09 (inactive)	-0.847 (inactive)	-0.595 (inactive)
C=CCNC(=O)[C@H]1[C@@H]2C(=O)O[C@@H](c3ccccc3)[C@@H](c3ccccc3)N2[C@@H](c2ccc(OCCO)cc2)[C@]12C(=O)N(C(=O)OCCOC)c1ccc(C#CCNC(N)=O)cc12	0.797 (inactive)	0.579	0.0978	-1.67 (inactive)	-0.128 (inactive)	-0.209 (inactive)
C=C(COC)/C(=C/C[C@@H](OC(=O)c1ccncc1)c1ccccc1OCCO)c1cnc2ccccc2c1	0.882 (inactive)	0.745	-3.1	-4.25 (inactive)	0.112 (inactive)	-0.291 (inactive)
CN(C)C(=O)[C@]1(CCS(=O)(=O)c2ccccc2)N=C(c2ccc(OCCCO)cc2)O[C@@H]1c1ccccc1CN=[N+]=[N-]	0.556 (inactive)	0.816	-2.13	-4.39 (inactive)	-0.376 (inactive)	-0.0306 (inactive)
O=C/C=C/c1ccc(-c2ccccc2)cc1	-1.46 (inactive)	-0.548	0.886	-1.34 (inactive)	0.236 (inactive)	0.792 (inactive)
O=C1N(Cc2ccccc2)c2ccccc2C[C@@]12N=C(c1ccc(OCCCO)cc1)O[C@H]2c1ccccc1	1.85 (inactive)	0.541	-2.52	-5.07 (inactive)	0.134 (inactive)	0.553 (inactive)
COCCOC(=O)N1C(=O)[C@@]2(c3cc(C#CCC(C(=O)OC)C(=O)OC)ccc31)[C@H](C(N)=O)[C@H]1C(=O)O[C@H](c3ccccc3)[C@H](c3ccccc3)N1[C@@H]2c1ccccc1OCCO	0.286 (inactive)	0.575	-1.93	-2.49 (inactive)	-0.663 (inactive)	-1.57 (inactive)
COC(=O)[C@]1(Cc2ccccc2N=[N+]=[N-])N=C(c2ccc(OCCCO)cc2)O[C@@H]1c1ccccc1CN=[N+]=[N-]	0.11 (inactive)	0.729	-1.96	-1.15 (inactive)	-0.446 (inactive)	-0.437 (inactive)
[N-]=[N+]=Nc1ccccc1C[C@@]1(C(=O)NCc2ccccc2)N=C(c2ccc(OCCCO)cc2)O[C@@H]1c1ccccc1	-0.116 (inactive)	0.746	-2.51	-2.4 (inactive)	-0.603 (inactive)	-0.942 (inactive)
[N-]=[N+]=Nc1ccccc1C[C@]1(C(=O)N2CCCCC2)N=C(c2ccc(OCCCO)cc2)O[C@H]1c1ccccc1	1.48 (inactive)	0.758	-2.34	-5.43 (inactive)	-0.554 (inactive)	-0.78 (inactive)
